Results: article PMC12136788
In all, about 5,800 sequences were measured (“enrichment r”: median about 0.68, highest 2% from about 11 on). The list is a sample of the results.

B1: chr1:225419324:225419425:-|CDS|ENSG00000143815|msi1|FALSE|unique (ssRNA)
RNA: GGGAGUUCUACAGUCCGACGAUCUUACAUAGCAACACAGUAUAGCCUUCGUCCAAGAAGAGAAGAAGUCAAAUUAAAAGAAAUAGAUUCUAAGGAAGAAAAAUACGUUGCAAAAGAACUGGCAGUGAGAACCUUUGAAGUGACCAACAGAGGAUUGAGCAUCA
B2: chr16:18841627:18841728:-|CDS|ENSG00000157106|msi1|FALSE|bound_elsewhere (ssRNA)
RNA: GGGAGUUCUACAGUCCGACGAUCUACAAUUAAUCGCCAAGAAACACCCCGGUUCCAUGCUCGACACUAUUCUGUAACACCACUAGGAACAAGAUCAGGACUAAUCCAGUGGGUAGAUGGAGCCACACCCUUAUUUGGUCUUUACAACAGAGGAUUGAGCAUCA
B3: chr15:65058426:65058617:-|CDS|ENSG00000103710|control|control|control (ssRNA)
RNA: GGGAGUUCUACAGUCCGACGAUCCUGAACUGGGCCCAUGCCUUCCUGGUGGUGUACAGCGUCGACAGCCGCCAGAGCUUUGAUAGCAGCAGCAGCUACCUGGAGCUGCUUGCCUUGCACGCGAAGGAGACACAGCGCAGCAUCCAACAGAGGAUUGAGCAUCA
B4: chr8:28970260:28970371:+|CDS|ENSG00000147421|unk|total|mutant (ssRNA)
RNA: GGGAGUUCUACAGUCCGACGAUCUCUUCCUCUACAGCUACAGCUUCCACACAGACGCAGCAUUCGGGAAUGUCCCCGUCACCCCGCAACAGUUAUGAUACUUCCCCACAGCCUUGCACUACCAAUCAAAAUGGGAGGGAGAAUCAACAGAGGAUUGAGCAUCA
B5: chr1:13148904:13149928:-|three_prime_utr|ENSG00000280267|control|control|control (ssRNA)
RNA: GGGAGUUCUACAGUCCGACGAUCCCUGGACCUGAGUGGCAUCAGACUGACCAAUUACAGUCUUGUGCCUCUCCAAAUUCUCCUAGAAAAAGUUGCAGCCACCCUUGAGUACCUGGAUUUAGAUGACUGUGGCAUCAUAGACUCCAACAGAGGAUUGAGCAUCA
B6: chr14:63372511:63372612:-|3pUTR|ENSG00000154001|unk|total|mutant (ssRNA)
RNA: GGGAGUUCUACAGUCCGACGAUCUGGGGAUGAGGGUGGGAUGGGAAAGGGAUGUAUGGAUGUUAUUGGCAUUUUUAAGUGUUCCGAGUUUUUUGGGGUUUGGGGUGGUUUUUUUUCCUUGUUUUCCUUUUUUCCUUUUAAUUGCAACAGAGGAUUGAGCAUCA
B7: chr5:74627411:74627511:-|3pUTR|ENSG00000171617|msi1_unk|total|mutant (ssRNA)
RNA: GGGAGUUCUACAGUCCGACGAUCUUUGUAAAACUGUUAUUUUUUUUUUUUUCACAAUGUGAAACUGAAGGUCAAUAAAUUAUCCGAGAUUUUCUCUUCAUUAUGUGUGUGGGUCUUCAUUUGAAUAAGACACAAUUUGAGGCACAACAGAGGAUUGAGCAUCA
B8: chr10:68442948:68443070:-|CDS|ENSG00000138346|unk|total|mutant (ssRNA)
RNA: GGGAGUUCUACAGUCCGACGAUCCCCAAUUGUGAUGCUGCCCAAAACCGAAGAAGAAACCCAGCAUCUGAAGCAAACACACUCCGAAUAUUUCAGCCUUUGGUGUCUAAUGUUAACCCUGGAGUCACAAUCGAAGGAUAAUAACAACAGAGGAUUGAGCAUCA
B9: ENSG00000127995:stop:overlap|stop_codon|ENSG00000127995|stop_codon|NA|stop_codon (ssRNA)
RNA: GGGAGUUCUACAGUCCGACGAUCUAGCUGCAUUUUUUUGUGGACUCCUCAUCUUAUCAUCCAUUCAAGAUAAAUCAAAACAUUAGGUUCCAAAAAUUCUAAAAAACCUAAACUCUUCAGGCUACCUUUGUGUGUCUCUAGAAGCAACAGAGGAUUGAGCAUCA
B10: chr12:13219749:13219850:+|3pUTR|ENSG00000134531|unk|total|mutant (ssRNA)
RNA: GGGAGUUCUACAGUCCGACGAUCACAACAGUGGAUGGGGAGGAAGAACAGACUUUUGAGCUCUUCCCAAUACCGGAAUGUGUCCGUUCUAAAAAUUUUCUUAAGUUGUUUGCUUGGAACUCAGAGUAUAUUUUUCCAUACGAACAACAGAGGAUUGAGCAUCA
B11: chr10:128098466:128098636:-|3pUTR|ENSG00000148773|msi1|total|mutant (ssRNA)
RNA: GGGAGUUCUACAGUCCGACGAUCUCCUUUCCUUUCUGAAAAUAAAGUUUUGUGCUUUGGAGAAUGACUCGUGAGCACAUCUUCCGGGACCAAGAGUGACUUUCUGUAAGGAGUGACUCGUGGCUUGCCUUGGUCUCUUGGGAACAACAGAGGAUUGAGCAUCA
B12: chr7:137014887:137014989:+|CDS|ENSG00000181072|unk|total|mutant (ssRNA)
RNA: GGGAGUUCUACAGUCCGACGAUCGCUACUUGGCUACUGAUCCGAGAACGCAAAAUGAAUAACUCAACAAACUCCUCUAACAACCGCCUGGCUCUUACAAGUCCUUAUAAGACAUUUGAAGUGGUGUUUAUUGUCCUGGUGGCUCAACAGAGGAUUGAGCAUCA
B13: chr17:8173470:8173636:-|3pUTR|ENSG00000179029|msi1|total|mutant (ssRNA)
RNA: GGGAGUUCUACAGUCCGACGAUCUGUUUGUCUGUAUCGUCAGGUGGGAUAAUCCUUACCUGUUCCUCCUCCGGAGGGCAGAUCCGAACAUGAUGAUUGGAGAUGCAUGAAACGUGAUUAACGUCUCUGCGUAAUCAGGACUUGCAACAGAGGAUUGAGCAUCA
B14: ENSG00000124766:be:win_3601|3pUTR|ENSG00000124766|bound_else_gene|NA|bound_elsewhere_windowed (ssRNA)
RNA: GGGAGUUCUACAGUCCGACGAUCUGUACUGCGUUUUUCAUUCUUGUAUUUGACUAUUUAAUCCUUUCUACUUGUCGCUAAAUAUAAUUGUUUUAGUCUUAUGGCAUGAUGAUAGCAUAUGUGUUCAGGUUUAUAGCUGUUGUGCAACAGAGGAUUGAGCAUCA
B15: ENSG00000198589:be:win_7751|CDS|ENSG00000198589|bound_else_gene|NA|bound_elsewhere_windowed (ssRNA)
RNA: GGGAGUUCUACAGUCCGACGAUCAAGUGCAUUCCCAGUGCUUUGUCAUCACUUCAGACAACCGCUAUAUUCUCGUCUGUGGCUUCUGGGAUAAAAGUUUCAGAGUCUAUUCUACAGACACAGGAAGAUUGAUCCAAGUGGUGUCAACAGAGGAUUGAGCAUCA
B16: ENSG00000198589:be:win_2051|CDS|ENSG00000198589|bound_else_gene|NA|bound_elsewhere_windowed (ssRNA)
RNA: GGGAGUUCUACAGUCCGACGAUCUACUGACUAUGCAUGAGGAUGACAAUCUAAUGGAUGUCCUACAGCUGCUUGUUGCAUUAAUGUCAGAACACCCUAACUCUAUGAUUCCUGCUUUUGACCAAAGGAAUGGGUUACGUGUUACAACAGAGGAUUGAGCAUCA
B17: chr17:42842016:42842117:+|3pUTR|ENSG00000131467|msi1|FALSE|unique (ssRNA)
RNA: GGGAGUUCUACAGUCCGACGAUCUUACUGUUUCUUUCCUCUGUGGGGCAUUGGAUCCUCCCACAGUUGCCCUGGUGAUGACUUAGGGCUUCCCAUCUGUGUACAUCCCACUUUGAAUCUUGAUCGUGACAAGAAAUACCUUAGCAACAGAGGAUUGAGCAUCA
B18: chr6:132296306:132296407:-|3pUTR|ENSG00000079931|msi1|FALSE|unique (ssRNA)
RNA: GGGAGUUCUACAGUCCGACGAUCAUGGGAAACAUAGAAAUGGUAUGUAUUAAUAACUGAUCAUAGGCUGAGGAGAAAAAAUGUAGCUGGCUGCAAACCCAGUGCUGUGAGGUGACUUAUAUGAGGUUCCAGAUCAAAGACAGGCAACAGAGGAUUGAGCAUCA
B19: chr2:69942770:69942871:+|3pUTR|ENSG00000059728|unk|total|mutant (ssRNA)
RNA: GGGAGUUCUACAGUCCGACGAUCUGUUUCCAGAUGUUUCUUUAUGUAAAUAUGACGCCAAUGUAAAUCCUGUGUCAAGAUCACCGAGAAUGGUGCUUUUUACUACAGUCCGCACAUGCAUUUUCCGAAACUACUACAUGUUUUCAACAGAGGAUUGAGCAUCA
B20: ENSG00000107863:be:win_51|CDS|ENSG00000107863|bound_else_gene|NA|bound_elsewhere_windowed (ssRNA)
RNA: GGGAGUUCUACAGUCCGACGAUCCAAGGCCUGCGAGGUCUCAAAAAAUAAAGAUGGAAAAGAACAAAGUGAAACUGUAUCACUGUCUGAAGAUGAAACAUUCUCCUGGCCAGGUCCCAAAACAGUUACGUUGAAAAGAACAUCCAACAGAGGAUUGAGCAUCA

Molecular target: T1, UNK ZnF1-6 (called full-length) (human, UniProt Q9C0B0 30-357)
T1 sequence: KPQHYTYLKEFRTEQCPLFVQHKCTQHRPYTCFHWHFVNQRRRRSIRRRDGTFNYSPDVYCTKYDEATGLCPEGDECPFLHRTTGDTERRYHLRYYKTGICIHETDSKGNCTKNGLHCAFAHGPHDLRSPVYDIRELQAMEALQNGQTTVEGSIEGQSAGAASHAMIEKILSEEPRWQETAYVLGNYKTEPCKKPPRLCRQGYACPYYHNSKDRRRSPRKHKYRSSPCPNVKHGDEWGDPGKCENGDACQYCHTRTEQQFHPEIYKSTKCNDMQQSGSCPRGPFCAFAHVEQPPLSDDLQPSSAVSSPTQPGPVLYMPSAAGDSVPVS
Assay: nsRBNS (natural sequence RNA bind-n-seq); RBNS binding buffer (assumed for nsRBNS): 25 mM Tris pH 7.5, 150 mM KCl, 3 mM MgCl2, 0.01% Triton X-100, 500 ug/ml BSA, 20 U/ml SUPERase-In, 4 C; UNK is unkempt and MSI1 is Musashi-1; names of the RNAs are library labels; protein concentration not given here; high values mean tight binding

Row | Binder | binding signal
1 | B1 | 0.538 enrichment R
2 | B2 | 0.869 enrichment R
3 | B3 | 0.597 enrichment R
4 | B4 | 0.625 enrichment R
5 | B5 | 0.577 enrichment R
6 | B6 | 1.7 enrichment R
7 | B7 | 0.75 enrichment R
8 | B8 | 0.471 enrichment R
9 | B9 | 0.828 enrichment R
10 | B10 | 0.58 enrichment R
11 | B11 | 0.483 enrichment R
12 | B12 | 0.461 enrichment R
13 | B13 | 0.686 enrichment R
14 | B14 | 0.795 enrichment R
15 | B15 | 0.285 enrichment R
16 | B16 | 0.35 enrichment R
17 | B17 | 0.557 enrichment R
18 | B18 | 0.863 enrichment R
19 | B19 | 0.355 enrichment R
20 | B20 | 0.505 enrichment R
